Data taken from PubChem BioAssay AID1745850 (National Center for Advancing Translational Sciences (NCATS), 2022).
Screen size: about 2,100 compounds; about 260 (12%) were called active. Roughly 58% stayed inconclusive and do not appear here. This is one part of the list. A number with no mark means an inactive call. Calls follow the shape of the dose curve; as a rule, active = well fitted cell-killing curve with a large enough effect; inconclusive = small, poorly fitted or top-dose-only effect, or effect the other way; inactive = flat fitted curve, though single readings scatter.

assay: Viability Counterscreen for Confirmatory qHTS for Inhibitors of ATXN expression; settings: HEK-293 ATXN2-luc cells viability, CellTiter-Fluor, 24 h; activity change, negative = cytotoxicity: at the top concentration; also: nearly all actives have a fitted effect of over 50% in size
Summary of the method: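 Cells with an ATXN2-luciferase reporter were dosed in a dilution series for 24 h at 37 degrees C. Viability was read first with Gly-Phe-AFC at 25 uM final (fluorescence, ex 405/em 540), then SteadyGlo luminescence. Medium-only wells defined 100% inhibition.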
Potency is read from the fitted curve at half-maximal effect.

SMILES | activity change, negative = cytotoxicity | Potency
Nc1cccc2nc3ccccc3cc12 | 2.62% [at 57.5 µM] | –
Cn1c2c(c(=O)n(C)c1=O)C(C(F)(F)F)(C(F)(F)F)N=C(CCC1CCCCC1)N2 | – | 20 µM (active)
CCn1c2ccccc2c2cc(NC(=O)COC(=O)c3ccccc3F)ccc21 | 2.58% | –
COc1cc(C)c(C(=O)CC(=O)c2c(C)cc(OC)cc2C)c(C)c1 | -4.26% | –
O=C(CCN1CCN(c2ccccc2)CC1)N/N=C/c1ccccc1O | -13.3% | –
NNC(=O)c1sc2cc(C(F)(F)F)cnc2c1-c1cccs1 | -22.9% [at 57.5 µM] | –
CCC(=O)NC(c1ccc(Cl)cc1Cl)c1ccc2cccnc2c1O (stereo not drawn) | – | 7.94 µM (active)
Cc1cccc(N2CCN(C(=O)CNC(=O)Cc3ccccc3)CC2)c1C | -15.8% | –
COc1ccc(Cl)cc1NC(=O)Nc1cccc([N+](=O)[O-])c1C | -5.63% | –
CCn1c(C)nc2cc(C(=O)N/N=C/c3cccc(OC)c3O)ccc21 | -17.1% | –
O=C(NNC(=O)c1csc(-c2cnccc2C(F)(F)F)n1)c1ccc(C(F)(F)F)cc1 | -18.1% | –
Cc1nc(-c2ccc(Cl)cc2)sc1C(=O)NN | -25.7% [at 57.5 µM] | –
COc1cc(CNCc2ccncc2)cc(Br)c1OCc1ccccc1F | -7.84% | –
Cn1cc(SCC(=O)Nc2nc3ccccc3s2)c2ccccc21 | -4.73% | –
CCC(C)Sc1cc(C(F)(F)F)c(C(=O)Nc2ccc(Cl)cc2)cn1 (stereo not drawn) | -28.6% | –
NC(=S)n1[nH]c(-c2ccc([N+](=O)[O-])cc2)c(N=Nc2cccc(Cl)c2)c1=O | – | 11.2 µM (active)
COc1cc(C(=O)OC(C)C(=O)N2CCc3ccccc3C2)ccc1OCC(=O)N1CCOCC1 (stereo not drawn) | -8.5% | –
NS(=O)(=O)c1ccc(CCNC(=O)c2cc(-c3ccccn3)nc3ccc(Br)cc23)cc1 | – | 35.5 µM (active)
COc1cc2nc(CN(C)Cc3ccc(SC)cc3)[nH]c(=O)c2cc1OC | -14.4% [at 57.5 µM] | –
O=C(CN1C(=O)c2ccccc2S1(=O)=O)c1ccc(O)c(O)c1 | -1.02% | –
CCCC1CCC(c2ccc(C(=O)NN)cc2)CC1 (stereo not drawn) | -2.67% | –
Cc1ccc(-c2nc3cc(Br)cnc3nc2-c2ccc(C)cc2)cc1 | -4.19% | –
O=C1CN(C(=O)c2c(F)cccc2F)C(c2ccc(F)cc2)c2cc(Br)ccc2N1 (stereo not drawn) | -19.7% | –
CNc1ccccc1C(=O)OC(C)C(=O)Nc1ccc(Cl)cn1 (stereo not drawn) | 5.42% | –
COc1ccc(N(CC(=O)N2CCN(c3ccc(Cl)cc3)CC2)S(=O)(=O)c2c(C)n[nH]c2C)cc1 | -23.7% | –
Cc1ccc(N/C(N)=N/c2nc(C)cc(N3CCCCC3)n2)c(C)c1 | – | 3.16 µM (active)

SMILES | activity change, negative = cytotoxicity | Potency
CCn1c(CCC(=O)Nc2nc3c(s2)CCCC3)nc2cc(S(=O)(=O)N(C)C)ccc21 | -6.64% | –
NC(Cc1ccccc1)c1csc(Nc2nccc(C(F)(F)F)n2)n1 (stereo not drawn) | – | 14.1 µM (active)
COc1cccc(/C=N/NC(=O)c2cc3c(OC)cccc3[nH]2)c1O | -32.3% [at 57.5 µM] | –
CC(C)C(CCNCc1ccccn1)c1ccc(Cl)cc1 (stereo not drawn) | -16.9% [at 57.5 µM] | –
Cc1ccc(SCCC(=O)N/N=C/c2ccccc2O)cc1 | -12.1% | –
Cc1nc2ncnn2c(N2CCN(c3cccc(C(F)(F)F)c3)CC2)c1C | -26.9% | –
O=C(Nc1ccc(F)cc1)c1sccc1SCc1cccc(C(F)(F)F)c1 | -26.1% [at 57.5 µM] | –
O=S(=O)(c1ccc2nc(COc3ccc(Cl)cc3Cl)[nH]c2c1)N1CCOCC1 | 3.51% | –
COc1ccc(NS(=O)(=O)c2ccc(C(=O)Nc3c(C)n(C)n(-c4ccccc4)c3=O)cc2)cc1 | -6.96% | –
Nc1ccc(OC(=O)Nc2ccc(O)cc2)cc1 | -23.8% [at 57.5 µM] | –
N=c1n(CCN2CCCCC2)c2ccccc2n1CC(O)c1ccc(Cl)c(Cl)c1 (stereo not drawn) | – | 25.1 µM (active)
OC[C@@H]1CN(Cc2ccc(-c3ccccc3)cc2)C[C@H](n2cnc3c(Nc4ccccc4)ncnc32)O1 | – | 20 µM (active)
COc1ccc(Br)cc1C(=O)Nc1ccccc1N1CCN(C(=O)c2ccccc2)CC1 | -13.6% | –
COc1ccc(Cn2c(O)c(/C=N/NC(=O)c3cccnc3)c3ccccc3c2=O)cc1 | 15.3% [at 57.5 µM] | –
CC(=O)c1sc(NC(=O)c2cc(-c3ccccc3)nn2-c2ccccc2)nc1C | -12% | –
O=C(N/N=C/c1ccc([N+](=O)[O-])s1)c1ccccc1Br | – | 22.4 µM (active)
CC1=NN(c2nc3ccccc3[nH]2)C(=O)C1Cc1ccccc1 (stereo not drawn) | – | 8.91 µM (active)
Cc1ccc(NC(=O)CNC(=O)c2cccc(Cl)c2)nc1 | -22.1% [at 57.5 µM] | –
CCOC(=O)c1c(NC(=O)COC(=O)c2ccccc2NC)sc(C(=O)N(C)C)c1C | -22.4% | –
O=C(CNS(=O)(=O)c1ccc([N+](=O)[O-])cc1)N/N=C/c1ccc(O)cc1O | -28.9% | –
CN(C)CCNC(=O)c1ccc(Cl)c2cc3ccccc3nc12 | – | 10 µM (active)
CCCCn1c(SCC(=O)Nc2cc(C(F)(F)F)cc(C(F)(F)F)c2)nnc1C(CC)N(C)C (stereo not drawn) | -21.7% | –
CC(=O)NC(c1ccc(C)cc1)c1cc(Cl)c2cccnc2c1O (stereo not drawn) | – | 11.2 µM (active)
CC(O)(c1ccccc1)c1nc(-c2ccncc2)cs1 (stereo not drawn) | -3.76% | –
O=C(Nc1cccc(S(=O)(=O)N2CCOCC2)c1)c1ccc2c(=O)n3c(nc2c1)CCCCC3 | -27.9% | –
CC(C)CC(NC(=O)c1ccc(Cl)cc1)C(=O)OCC(=O)c1ccc2c(c1)NC(=O)CO2 (stereo not drawn) | – | 28.2 µM (active)

SMILES | activity change, negative = cytotoxicity | Potency
COc1cccc(NC(=O)CSc2nc3ncc(Br)cc3[nH]2)c1 | -9.63% | –
CCN(CC)CCCNc1nc2ccccc2c2nc(-c3ccncc3)nn12 | – | 25.1 µM (active)
CN(CCOc1ccc(Br)cc1)CC(O)COc1ccc(C#N)cc1 (stereo not drawn) | -16.9% [at 57.5 µM] | –
Cc1cc(C)c(C(=O)N2CCCC(N3CCN(c4cccc(C(F)(F)F)c4)CC3)C2)o1 (stereo not drawn) | -17.7% | –
CCn1c(COc2ccccc2C)nnc1SCC(=O)N1CCN(c2ccccc2)CC1 | -30% [at 57.5 µM] | –
CCOC(=O)N1CCN(Cc2cc(Cl)c3cccnc3c2O)CC1 | -24.9% | –
COc1cc(OC)c(OC)cc1/C=C1\CC(C)C/C(=C\c2cc(OC)c(OC)cc2OC)C1=O (stereo not drawn) | – | 17.8 µM (active)
CS(=O)(=O)N(CC(O)CON=C1c2ccccc2-c2ccccc21)c1ccc(F)cc1 (stereo not drawn) | -13.4% | –
COc1cc(C=CC(=O)c2cc(OC)c(OC)c(OC)c2)cc(OC)c1OC | – | 17.8 µM (active)
CCCCC/C=C/C1=CC(=O)C[C@H](c2ccc(OC)c(OC)c2)C1 | -22.6% [at 57.5 µM] | –
CCc1cc[n+](C2=C([O-])c3ccccc3C(=O)/C2=N\S(=O)(=O)c2cccs2)cc1 | – | 17.8 µM (active)
CN1CCN(c2ccc(-c3cc(NC=O)c4ncc(-c5ccc(F)c(Cl)c5)n4c3)cc2)CC1 | – | 25.1 µM (active)
NS(=O)(=O)c1ccc(NC(=O)COC(=O)c2c3c(nc4ccccc24)/C(=C\c2ccc4c(c2)OCO4)CCC3)cc1 | -16.4% [at 57.5 µM] | –
O=C(Nc1cccc(C(F)(F)F)c1)Oc1ccc(Cl)c2cccnc12 | -21.6% | –
CC(=O)c1ccc(N2CCN(CC(O)COC(c3ccccc3)c3ccccc3)CC2)cc1 (stereo not drawn) | -7.3% | –
Cc1cc(C)cc(NC(=O)CCC(=O)Nc2cc(C)on2)c1 | -6.58% | –
CCOc1ccc(CCNC(=O)c2ccc(OCc3c(C)noc3C)cc2)cc1OCC | -11.7% | –
COC(=O)c1ccc(C(=O)Nc2cc(Cl)ccc2Cl)cc1NC(=O)c1ccc(N(C)C)cc1 | -1.24% | –
Clc1ccc(SCc2cc(N3CCOCC3)nc(-c3ccccn3)n2)cc1 | – | 10 µM (active)
Cc1ccc(NC(=O)CNc2cccc(Br)c2)cc1S(=O)(=O)N1CCOCC1 | -29.9% | –
Cc1ccc(S(=O)(=O)N2CCc3ccccc3CC2)cc1 | 2% | –
COc1ccc(/C=N/Nc2cc(N3CCCC3)nc(N3CCCC3)n2)cc1 | – | 3.16 µM (active)
O=C(Nc1nc(-c2ccc(F)c(F)c2)cs1)Nc1ccc(F)cc1F | – | 2.82 µM (active)
O=C(Nc1cccc2ccccc12)OC1C=CS(=O)(=O)C1 (stereo not drawn) | -11.5% | –
C/[N+]([O-])=C\c1cccc(OCCN2CCN(c3ncc(C(F)(F)F)cc3Cl)CC2)c1 | -8.08% | –
COc1ccc(C(=O)NC(=S)NNC(=O)c2cnccn2)cc1 | -14.6% | –

SMILES | activity change, negative = cytotoxicity | Potency
CCc1ccc(-n2cc(-c3ccc(F)cc3)[n+]3c2SCCC3)cc1 | -20.7% [at 57.5 µM] | –
O=C(/C=C\c1ccco1)Nc1nc(-c2ccc3ccccc3c2)cs1 | -19.3% | –
O=C(O)COc1ccc2oc3ccccc3c2c1 | 7.02% | –
O=S(=O)([N-]c1nc2ccccc2nc1-[n+]1ccc(Cc2ccccc2)cc1)c1ccc(Br)s1 | – | 7.94 µM (active)
COC(=O)c1ccc(N2CCOCC2)c(NC(=O)Nc2cccc(OC)c2)c1 | -8.48% | –
OC1(c2ccc(Br)cc2)CCNCC1 | -4.89% | –
CC(C)(C)c1ccc(Oc2ccc(N)cc2)cc1 | -13.2% [at 57.5 µM] | –
O=C(CSCC(=O)Nc1ccccc1)N/N=C/c1c(O)ccc2ccccc12 | -27.8% | –
CCn1c(C)cc(C(=O)CN2C(=O)c3ccccc3S2(=O)=O)c1C | -1.78% | –
CN(C)CCNc1ncnc2c1sc1nc(N3CCCC3)c3c(c12)CC(C)(C)OC3 | – | 25.1 µM (active)
Cc1ccc(C(=O)N(C)CC(=O)Nc2ccc(Cl)c(C(F)(F)F)c2)cc1S(=O)(=O)N1CCCCC1 | – | 25.1 µM (active)
CCC(CC)C(=O)c1c[nH]c(C(=O)NCc2ccccn2)c1 | -5.14% [at 57.5 µM] | –
O=C1C=CCC(/C=C/c2ccccc2)O1 (stereo not drawn) | – | 20 µM (active)
Cc1ccc(OCC(=O)c2cc(C)n(Cc3cccs3)c2C)c([N+](=O)[O-])n1 | -23.1% [at 57.5 µM] | –
Cc1cccc(OCCCC(=O)Nc2nc3ccccc3[nH]2)c1 | -19.4% | –
O=C(N/N=C/c1ccccc1O)c1cccc(C(F)(F)F)c1 | -7.41% | –
Cn1cc(/C=C/c2cc[n+](C)cc2)c2cc(F)ccc21 | -9.68% [at 57.5 µM] | –
Cn1c(-[n+]2c(-c3ccccc3)cc(-c3ccccc3)cc2-c2ccccc2)nc2c([N+](=O)[O-])cccc21 | -27.1% | –
COc1cccc(OC)c1C(=O)OCC(=O)NC(=O)NCc1ccccc1 | -8.35% | –
CCc1cc(-c2[nH]ncc2-c2ccc(OC)cc2)c(O)cc1O | -9.53% | –
COc1cccc(NC(=O)/C=C/c2ccc(S(=O)(=O)N3CCOCC3)cc2)c1 | -12.2% [at 57.5 µM] | –
CCCC(=O)NC(c1ccc(C(C)C)cc1)c1ccc2cccnc2c1O (stereo not drawn) | -8.49% | –
Cc1ccc(NC(=O)c2cnc(N3CCN(c4ccccn4)CC3)c3ccccc23)c(Br)c1 | – | 14.1 µM (active)
O=C1c2cccc3c([N+](=O)[O-])ccc(c23)C(=O)N1c1ccc(Cl)cn1 | -7.3% [at 57.5 µM] | –
Cc1ccc2nc(-c3ccccc3)nn2c1 | -10.1% | –
